# aSyn UTR act = Activators via SNCA 5'UTR binding, MLPCN; 7.1% of 300,000 active; alpha-synuclein 5'UTR reporter, activators screen; AID 1814; activity score, % (tested at 7.5 µM), hits read low; in the data active = activity score below about -60%
# Starred values were filed as active, the others as inactive. These entries were drawn from the full list.
SMILES,aSyn UTR act
C=CCOc1ccc(CNc2nccs2)cc1,-74*
COc1cccc(NC(=O)C2CCN(S(=O)(=O)c3ccc4c(c3)NC(=O)C(C)S4)CC2)c1 (centres undefined),-68*
C=CCn1c(SCc2csc(-c3ccc(Cl)cc3)n2)nnc1-c1ccccc1OC,-64*
O=c1c2c3c(sc2nc2n1CCCCC2)C(O)CCC3 (centres undefined),-85*
NC(=O)CSCc1nc2ccccc2s1,-65*
COc1ccc(C2CC(c3ccc(C)o3)=NN2C(C)=O)cc1 (centres undefined),-128*
CCCCCCC#Cc1ccc2c(c1)COc1c3ccccc3nn1-2,-141*
O=C(N/N=C/c1ccc(OC(=O)c2cccs2)cc1)c1cccc(F)c1,-97*
CCc1cc2c(=O)c(-c3ccc4c(c3)OCCO4)coc2c(CN2CCCCC2C)c1O (centres undefined),-65*
CC(/C=N/NC(=O)c1cccs1)=C\c1ccccc1,-99*
CCN(CC)C(=S)SSC(=S)N(CC)CC,97
Cc1ccccc1C(=O)Oc1ccc2ccc(O)cc2c1,-162*
C/C(=N\OCc1nc2ccccc2c(=O)n1/N=C/c1cc([N+](=O)[O-])ccc1O)c1ccccc1,-62*
Cn1ccsc1=NC(=O)c1ccc([N+](=O)[O-])o1,-161*
COc1cccc(NC(=O)CC(=O)c2ccc([N+](=O)[O-])cc2)c1,-115*
CCn1cnc2cc(NCc3ccc(Cl)cc3)ccc21,-111*
COc1cccc2cc(-c3ccccc3)c(=O)oc12,-113*
COc1ccc(Cc2nc(-c3cccs3)no2)cc1,-115*
CCOC(=O)c1ccccc1NC(=O)CSc1ccc(-c2ccccn2)nn1,69
Cc1c(Cl)cccc1NC(=S)N=Nc1c(O)n(CN2CCOCC2)c2ccccc12,64
COc1ccc(NC(=O)Nc2cccs2)cc1OC,-82*
Cc1occc1C(=O)Nc1nnc(-c2cccs2)s1,-351*
COC(=O)c1sc(-c2ccc(C(C)(C)C)cc2)cc1NC(=O)c1ccccc1C(=O)O,-67*
COCCN(CCOC)c1ncnc2c1cnn2-c1ccc(Cl)cc1,-139*
Fc1cccc(Nc2ncnc3c2cnn3-c2ccccc2)c1,-173*
SMILES,aSyn UTR act
Cc1cc(NC(=O)c2cccs2)ncc1NC(=O)C(C)C,-145*
COC(=O)c1ccc(/C=N/Nc2nc(C)c(C)s2)cc1,-188*
O=C(Nc1cccc([N+](=O)[O-])c1)c1[nH]ncc1Cl,-227*
O=c1cc(-c2ccccc2)nc2cc(-c3ccc(Br)cc3)[nH]n12,-94*
Nc1nc(-c2ccc(-c3ccccc3)cc2)cs1,-186*
CC(C)NC(=O)c1ccc2c3n(nc2c1)-c1ccccc1CO3,52
COc1ccccc1NS(=O)(=O)c1ccc(-c2cc(C)no2)s1,-102*
CCOC(=S)NC(=O)c1sc2ccccc2c1Cl,-84*
S=C(c1ccc(-c2ccccc2Cl)o1)N1CCCCC1,-170*
Cc1ccc(C(=O)Nc2ccc([N+](=O)[O-])cn2)o1,-93*
CCOC(=O)c1sc(-c2ccc(OC)cc2)cc1NC(C)=O,-73*
Cc1ccccc1OCC(=O)Nc1ccc2c(c1)OCCO2,-180*
O=C(NC(=S)NNC(=O)c1ccccc1O)c1ccco1,-99*
CCN(CC)CCNC(=O)/C(=C/c1cn(C)c2ccccc12)NC(=O)c1ccc(OC)c(OC)c1,-64*
CCCn1c(O)c(C=Nc2ccccc2)sc1=S,-86*
CC(=O)c1c(C)[nH]c(C(=O)NCCc2ccccc2)c1C,-102*
O=C(O)c1ccccc1C(=O)Nc1ccc(-c2csc(-c3ccccc3)n2)cc1,-64*
N#C/C(=C/c1ccc(N2CCCC2)c([N+](=O)[O-])c1)c1nc2ccccc2[nH]1,-78*
FC(F)(F)c1ccccc1/C=N/N1CCN(Cc2ccccc2)CC1,-72*
Cc1ccc(OCC(=O)O/N=C(\N)c2ccccn2)cc1C,-99*
Cc1ccc(NC(=O)c2ccc(Cl)nc2)cc1,-116*
Nc1nc(Nc2cccc(F)c2)nc2ccccc12,-196*
O/C(=C\c1nc2ccccc2nc1/C=C(\O)c1ccccc1)c1ccccc1,-73*
COc1cc(OC)cc(C(=O)NC(=S)NNC(=O)c2cnccn2)c1,73
O=C(Nc1nnc(C2CCCCC2)s1)c1cccs1,-163*
SMILES,aSyn UTR act
COc1ccc(C(C#N)N2N=C(c3ccccc3)CC2c2ccccc2)cc1OC (centres undefined),-182*
COc1ccc(NC(=O)c2cc3c(-c4ccc(OC)c(OC)c4)nn(C)c3s2)cc1OC,-70*
O=C(COc1ccccc1[N+](=O)[O-])N/N=C/c1cccc(OC(=O)c2ccc3c(c2)OCO3)c1,-157*
CCc1ccc(C(=O)/C=C/c2ccc([N+](=O)[O-])o2)cc1,-151*
Cc1ccc(NC(=S)NNC(=O)c2ccco2)cc1,-74*
Cc1ccc(/C=N/N=C/c2ccc(C)s2)s1,-199*
Cc1ccc(S(=O)(=O)CCC(=O)N(CCN2CCOCC2)c2nc3ccccc3s2)cc1,-75*
COc1ccccc1C(=O)NNC(=O)c1cccc(Br)c1,-115*
Cc1cccc(C(=O)Nc2cccc(OC(=O)c3cccc(C)c3)c2)c1,-115*
CCCNC(=O)c1ccccc1NC(=O)c1ccc2c(c1)NC(=O)C(C)S2 (centres undefined),-96*
Cc1cc(/C=N/Nc2nc(N)ncc2[N+](=O)[O-])c(C)n1-c1cccc(C(F)(F)F)c1,-117*
Nc1cc2c(cc1O)CCCC2,-91*
CCc1ccc(NC(=O)C(=S)NC2CCCCC2)cc1,-177*
Cc1ccccc1-c1nnc(-c2ccc(Cl)cc2)o1,-234*
C=C(C)CN(CC)C(=O)CCc1nnc(CCCc2ccccc2)o1,-150*
CC(=O)c1c(C)nc(-c2ccc(Cl)cc2)nc1N,-239*
CCS(=O)(=O)c1ccc(N=Nc2ccc(O)c3ncccc23)c(OC)c1,78
COc1cc2ccccc2cc1C(=O)Nc1ccccc1Cl,-139*
Brc1ccc(Sc2cnc3ccccc3n2)cc1,-77*
COc1ccc(/C=N/NC(=O)COc2ccccc2-c2ccccc2)cc1,70
CC1(C)Cc2c(sc(NC(=O)c3ccccc3)c2C(=O)O)CO1,-74*
O=C(NC1=NCCS1)c1sc2cc(Cl)cc(Cl)c2c1Cl,-64*
COc1ccc(/C(N)=N/OC(=O)/C=C/c2ccccc2)cc1,-88*
O=C(COc1ccc(F)cc1)Nc1ccc2c(c1)OCCO2,-144*
O=C(Nc1nc2ccc(Cl)cc2s1)[C@@H]1CCCN1C(=O)c1cccs1,-92*
SMILES,aSyn UTR act
CN(C)CCCNS(=O)(=O)c1ccc(N2CCC(c3ccc(Cl)cc3)=N2)cc1,-139*
C/C(=N\NC(=O)c1ccccc1)c1ccccc1Br,-102*
Cc1nonc1NC(=O)CSc1nc2c(C)cccc2cc1C#N,-98*
Cc1cccnc1NC(=O)c1sc2ccccc2c1Cl,-70*
O=C(NC(=S)NCc1nc2ccccc2[nH]1)c1ccc(F)cc1,-119*
CCc1nnc(NC(=O)c2ccc(S(=O)(=O)N(C)Cc3ccccc3)cc2)o1,63
CC1CCC/C=C/C(=O)c2c(O)cc(O)cc2CC(=O)O1 (centres undefined),-153*
O=C(c1cc(-c2ccncc2)nc2c(Cl)cccc12)N1CCN(c2ccccc2F)CC1,99
COc1cccc(OCc2cc(C(=O)NCc3ccc4c(c3)OCO4)no2)c1,-71*
CN(C)S(=O)(=O)c1ccc(C(=O)Nc2nc(-c3cccs3)cs2)cc1,-99*
O=C(/C=C/Nc1ccc(F)cc1)c1ccc(Oc2ncccn2)cc1,-115*
O=C(Nc1ccc(Cl)cc1)c1ccc(Br)cc1F,-123*
Cc1nc2ccc(Cl)cc2nc(C)/c1=N\O,-219*
CCCN(CCC)S(=O)(=O)c1ccc(C(=O)Nc2nnc(-c3cc(OC)cc(OC)c3)o2)cc1,82
Cc1ccc(NC(=O)CSc2ncc(-c3ccccc3)n2C(=O)c2ccccc2)cc1,-64*
Cc1ccc(C(C)C)c(OCC(=O)Nc2ccc3c(c2)nc(CCN2CCCCC2)n3C)c1,110
COc1c(OC)c(O)c2c(=O)cc(-c3c(O)cccc3O)oc2c1OC,-64*

# Screens (PubChem BioAssay)
